Compound activity: PubChem, several laboratories
CYP2C19 inh = inhibitors of human CYP2C19; P33261; CYP2C19 Supersomes, luciferin-H EGE luminescence, 30 min; inhibition, % at 5 µM; 96,000 compounds, 21% hits; AID 778;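 active means CYP2C19 inhibition above a set limit at 5 µM in the primary screen, cut at about 50% in these data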
CYP2C19 act = activators of human cytochrome P450 2C19. 96,000 tested, under 10 active. activation factor at 5 µM. P33261. recombinant CYP2C19, luciferin-H EGE luminescence; hits give high values; 0 = fully inhibited enzyme, 1 = untreated enzyme;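 active means activation factor of at least 2 at 5 µM in the primary screen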
Cav32 inh = blocks human Cav3.2 T-type calcium channel; AID 449739; O95180; B-score at 10 µM; Cav3.2-expressing cells, Fluo-4 calcium fluorescence FDSS; hits give low values; 100,000 compounds, 4% hits;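 active means single-dose well whose peak fluorescence ratio is a statistical outlier from its plate by either plate-standardised score or position-corrected B-score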
CYP2C9 act = CYP2C9 (human) activation; 96,000 compounds, 1.4% hits; P11712; activation factor at 5 µM; recombinant CYP2C9, luciferin-H conversion, luminescence; hits give high values; factor 1 = untreated enzyme, 0 = blocked;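 active means activation factor of 2 or more for CYP2C9 at a 5 µM dose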
CYP2C9 inhib = blocks human cytochrome P450 2C9. P11712. CYP2C9 Supersomes, luciferin-H conversion, luminescence. inhibition, % at 5 µM. 96,000 compounds, 20% hits. AID 777;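 active means blocking of liver enzyme CYP2C9 beyond about 50% at 5 µM, limit read from the data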
Each line names hits and unclear results; the compound was inactive in the other large screens. Shown are actives, neighbours in structure and some others; about 27% of the full set was active somewhere.

CCOC(=O)c1[nH]c2ccc(OC)cc2c1NC(=O)CCN1CCC(C)CC1	none
O=C(CSc1nnc2sc3ccccc3n12)c1ccco1	CYP2C19 inh 51
O=C(O)C1=C[C@H](c2ccc3c(c2)OCO3)C[C@H](OCCCCO)O1	none (no result: CYP2C19 inh, CYP2C19 act, CYP2C9 act, CYP2C9 inhib)
c1ccc(-c2oc3ncnc(NCCCn4ccnc4)c3c2-c2ccccc2)cc1	CYP2C19 inh 98, CYP2C9 inhib 99
O=C(CN1CCOCC1)OCCCc1ccccc1	CYP2C19 inh 66
CC1CC(C)CN(S(=O)(=O)c2cccc3cccnc23)C1 (stereo not drawn)	CYP2C19 inh 68.4, CYP2C9 act 2.5
CCOC(=O)C(C)On1c(-c2cccc(Cl)c2)nc2ccc([N+](=O)[O-])cc21 (stereo not drawn)	CYP2C19 inh 88, CYP2C9 inhib 89
COc1ccc(N(CC(=O)N2CCC(C)CC2)S(=O)(=O)c2c(C)nn(C)c2C)cc1	CYP2C19 inh 74.8
CSc1ccc(Cl)c(C(=O)OCC(=O)N2CCOCC2)c1	CYP2C19 inh 50.9
COc1ccc(-n2c(CNC(=O)c3ccc(S(=O)(=O)N4CCCC4)cc3)n[nH]c2=S)cc1	none
O=C(c1cc(Cl)ccc1Cl)N1CCN(c2ccccn2)CC1	CYP2C19 inh 94.1, CYP2C9 inhib 92.1
CC1(C)CC(=O)C2=C(C1)Nc1[nH]n(-c3ccccc3)c(=O)c1C2c1ccc2c(c1)OCO2 (stereo not drawn)	CYP2C19 inh 54.6
CCOc1ccccc1C1C(C(=O)Nc2ccccc2OC)=C(C)Nc2nc(CCCO)nn21 (stereo not drawn)	none
O=C(CSc1nc(C2CC2)nc2ccccc12)N1c2ccccc2Sc2ccccc21	CYP2C9 inhib 97 (no result: Cav32 inh)
Cc1ccc(-c2noc(CCC(=O)NCCN3CCc4ccccc4C3)n2)cc1	CYP2C19 inh 84, Cav32 inh -7.1, CYP2C9 inhib 72
CC(C)(C)c1ccc(C(=O)N/C(=C\c2cccs2)C(=O)NCc2ccco2)cc1	CYP2C9 inhib 56
O=c1nc2n(c3cc(Cl)c(S(=O)(=O)N4CCOCC4)cc13)CCCCC2	none
Cc1ccc2cc(CCNC(=O)C(C)C)c(=O)[nH]c2c1C	none
C[C@H]1CC[C@]2(O[C@H](CCO)C[C@H](O)[C@H]2O)O1	none (no result: CYP2C19 inh, CYP2C19 act, CYP2C9 act, CYP2C9 inhib)
Cc1ccc(C)c2[nH]c(=O)c(CCNC(=O)C(C)(C)C)cc12	none
CCc1c(C(=O)Nc2ccc(S(=O)(=O)N3CCOCC3)cc2)csc1C	none
CC(C)NC(=O)c1ccccc1-c1nc(-c2ccccc2Cl)no1	CYP2C9 inhib 79
c1ccc(C2Nc3ccccc3-c3nc4ccccc4n32)nc1 (stereo not drawn)	none (no result: CYP2C19 inh, CYP2C19 act, CYP2C9 act, CYP2C9 inhib)
COC(=O)c1cncc(O)c1	none
Cc1cccc2cc(C#N)c(SCC(=O)NCC3CCCO3)nc12 (stereo not drawn)	none (no result: CYP2C19 inh, CYP2C19 act, CYP2C9 act, CYP2C9 inhib)
CCOC(=O)C12CNC(=O)C(C(=O)OCC)(CNC1=O)C2	none
CCOC(=O)C1CCCN(C(=O)c2ccc(CNc3c(N4CCC(C)CC4)c(=O)c3=O)cc2)C1 (stereo not drawn)	CYP2C9 inhib 55
COc1ccc(C2CC(=O)NC3=C2C(=O)CCC3)cc1Cl (stereo not drawn)	none (no result: Cav32 inh)
CCOC(=O)C1=C(C)S/C(=C\N(C)C)C1=O	none (no result: Cav32 inh)
Cn1ccnc1SCc1ccc([N+](=O)[O-])cc1	CYP2C19 inh 55
C=CCn1c(SCc2ccccc2)nnc1-c1cccnc1	none
Cc1cc([N+](=O)[O-])nn1CC(=O)NCc1cccs1	none
O=C(NCc1ccc2c(c1)OCO2)c1ccc2c(c1)OCCO2	CYP2C19 inh 87.7, CYP2C9 inhib 77.8
COC(=O)CN(c1ccccc1C)S(C)(=O)=O	none
COc1cccc(/C=N/n2cnc3ccccc32)c1OC	CYP2C19 inh 83
O=C(CNC(=O)c1cccs1)NC1=NCCS1	none
CCN(CC)S(=O)(=O)c1ccc2oc(C(=O)NCC3COc4ccccc4O3)c(C)c2c1 (stereo not drawn)	CYP2C9 inhib 76 (no result: Cav32 inh)
Cc1cc(C(c2nnnn2Cc2ccccc2)N2CCOCC2)c(C)n1-c1ccc2c(c1)OCO2 (stereo not drawn)	CYP2C19 inh 96, Cav32 inh -4.6, CYP2C9 inhib 90
Cc1cc(C)nc(SCCn2c(N3CCC(C)CC3)nc3c2c(=O)n(C)c(=O)n3C)n1	none (no result: Cav32 inh)
Cc1ccc(C(=O)NNc2nc3ccccc3nc2C(F)(F)F)cc1	none
CCN(CC)S(=O)(=O)c1ccc2nnn(OCC(=O)Nc3cccc(C#N)c3)c2c1	CYP2C19 inh 94.0, CYP2C9 inhib 97.4
CC(C)(C)NC(=O)c1ccccc1-c1nc(-c2ccccc2Cl)no1	CYP2C19 inh 85, CYP2C9 inhib 100
